Source: PubChem BioAssay (several laboratories)
Only some compounds are listed: those with a hit (about 3.3% of all), similar ones and a draw of the others.
Wnt bcat act – Wnt/beta-catenin pathway activation | 300,000 tested, 1.2% active | Wnt/beta-catenin reporter cell assay, activator, plate reader | AID 743398 | activation, % at 9.35 µM; in the data active = activation above about 30%, passing the limit was not always enough; inconclusive = no clear call, values can overlap the other calls;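 also: 0% = neutral control wells and 100% = positive control wells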
C2C12 statin – protects C2C12 myotubes from simvastatin toxicity; rescue of ATP level, % at 7.49 µM; ATP luminescence, 48 h; scaled: DMSO 0, geranylgeraniol control 100; AID 602340; 330,000 tested, 0.78% active;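 active = mean ATP rescue above about 67%, or every replicate alone reaching that limit, limit read from the data, passing the limit was not always enough; inconclusive = no clear call, values can overlap the other calls; inactive = mean under the limit and some replicate under it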;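 also: myotubes were challenged with 10 µM simvastatin during compound exposure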
GAA850 FXN act – frataxin GAA850 promoter activation; HEK293 lucGAA850 FXN promoter luciferase reporter, 24 h; percent of 10 µM SAHA response; activation, % at 6 µM; 360,000 tested, 0.56% active;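 active = activation above the average of all compounds screened plus 3 SD, cutoff fixed separately per campaign, cut at about 7.5% in these data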;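 also: 0% = DMSO wells and 100% = 10 µM SAHA wells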
MITF TRPM1 HTS – activators of MITF-driven TRPM1 promoter activity in SK-MEL-5 cells; SK-MEL-5 TRPM1-promoter luciferase, 24 h; % of positive control, neutral wells = 0; activation, % at 12.5 µM; 300,000 tested, 0.75% active; AID 588334;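 active = mean activation of at least 80% with every replicate also reaching 80%; inconclusive = mean reaches 80% but some replicate falls short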;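 also: 0% = neutral control wells and 100% = parthenolide positive control wells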
esBAF inh – SWI/SNF esBAF complex inhibition. mouse ES cells, Bmi1-luciferase knock-in reporter, 24 h; 100% = twice the neutral-well signal. reporter increase, % at 12.5 µM. 350,000 tested, 2% active; in the data active = activation above about 40%; inconclusive = no clear call, values can overlap the other calls;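 also: 0% = median of the plate's neutral control wells and 100% = double that signal; a rise in the Bmi1 reporter signal indicates esBAF inhibition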
* = called active by the depositor; ? = inconclusive; . = no result given.

SMILES	Wnt bcat act	C2C12 statin	GAA850 FXN act	MITF TRPM1 HTS	esBAF inh
CN1CCN(C(=O)C[C@@H]2C[C@H]3c4cc(NC(=O)Nc5ccc(C(F)(F)F)cc5)ccc4O[C@H]3[C@H](CO)O2)CC1	.	-1.3	.	.	-1.4
Cc1csc(SCC(=O)Nc2cccc(S(=O)(=O)N3CCCC3)c2)n1	.	135.8*	-0.1	-3.0	11.3
O=C(C[C@@H]1CC[C@H]2[C@@H](COC[C@@H](O)CN2CC2CCOCC2)O1)N1CCOCC1	.	2.1	.	.	-5.1
C[C@@H]1CN([C@@H](C)CO)C(=O)c2cc(NC(=O)Nc3ccc4c(c3)OCO4)ccc2O[C@@H](C)CCCCO[C@@H]1CN(C)C(=O)Cc1ccccc1	.	.	.	.	-2.1
COc1ccc(C(=O)/C=C/C(=O)N(CC(=O)NC2CCCCC2)Cc2ccccc2OC)c(O)c1	-1.2	.	-0.6	-102.2	.
C[C@@H]1CN([C@@H](C)CO)C(=O)Cc2cc(NC(=O)Nc3ccc4c(c3)OCO4)ccc2O[C@H]1CN(C)Cc1ccc(C(F)(F)F)cc1	.	16.4	.	.	0.8
COc1cc2cnc(C3=CCCCC3)cc2cc1OC	11.2	-0.8	2.2	23.6	24.5
CC(=O)C[C@@H](O)CC(=O)[C@@H]1OC(=O)CCCCCCc2ccccc21	-2.1	111.7*	1.0	-4.4	-4.7
Cc1ccc(/C=N/Nc2nc3ccccc3s2)o1	35.2*	.	4.0	21.0	.
COc1ccc(C)cc1NC(=O)CCc1c(C)nn(-c2ccc(N3CCCCC3)nn2)c1C	10.8	-6.4	-0.1	37.9	61.2*
CCCCc1ccc(NC(=O)C2CCCO2)cc1 (stereo not given)	.	-6.9	0.5	105.1*	20.3
CCNC(=O)C[C@@H]1C=C[C@H](NS(=O)(=O)c2ccc(F)cc2)[C@H](CO)O1	.	-0.8	.	.	-1.9
CC[n+]1c(/C=C/c2cc([N+](=O)[O-])ccc2O)ccc2ccccc21	-1.9	-19.0	3.7	.	42.9*
CCC(=O)Oc1ccc(C(=O)Nc2ccc3c(c2)OCO3)cc1	19.6	.	3.6	42.5	.
c1cncc(CSc2ccc(-c3ccc4c(c3)OCO4)nn2)c1	31.7*	1.5	2.7	68.8	49.1*
CC(=O)c1ccc(NCC2COc3ccccc3O2)c([N+](=O)[O-])c1 (stereo not given)	76.0*	3.9	7.5	64.4	72.3*
CCCC(=O)Nc1ccc2c(c1)OC[C@H](C)N(C(=O)c1ccccc1F)C[C@@H](C)[C@H](OC)CN(C)C2=O	.	22.8	.	.	-8.0
Cc1noc(C)c1NC(=O)Nc1ccc2c(c1)C(=O)N([C@H](C)CO)C[C@H](C)[C@H](CN(C)S(=O)(=O)c1ccc(F)cc1)OCCCC[C@H](C)O2	.	.	.	.	-5.0
CN(C)C(=O)c1cccc(-c2ccc3c(c2)[C@H]2[C@H](CCN2C(=O)c2ccc4c(c2)OCO4)[C@@H](CO)N3)c1	.	8.3	.	.	-5.1
C/C(=N\NC(=O)c1cc2ccccc2cc1O)c1ccccn1	14.4	-168.0	5.0	-72.4	-54.5
COCCN(CCOC)C(=O)c1cc2sc3ccccc3c2s1	-5.0	-29.6	2.3	32.5	18.2
C/C(=N\NC(=O)c1ccc2c(c1)OCO2)c1ccc(NS(C)(=O)=O)cc1	2.5	-5.3	0.0	20.9	50.9*
CCC(=O)N1[C@@H](CO)[C@@H](c2ccc(-c3ccccc3)cc2)[C@@H]1CNC(=O)COC	.	2.6	.	.	-0.7
C[C@@H]1CN([C@H](C)CO)C(=O)Cc2cc(NC(=O)Nc3cccc4ccccc34)ccc2O[C@@H]1CN(C)Cc1ccc2c(c1)OCO2	.	-6.0	.	.	-3.0
O=C(Nc1ccc(F)c(Cl)c1)c1csc([C@@H]2O[C@H](CO)[C@H](O)[C@H](O)[C@H]2O)n1	0.7	5.7	-1.1	.	-4.7
SMILES	Wnt bcat act	C2C12 statin	GAA850 FXN act	MITF TRPM1 HTS	esBAF inh
COc1cc(Cl)ccc1OCc1cc(C(=O)N(C)CCc2cnn(C)c2)no1	26.3	4.6	5.0	74.4	88.1*
Cn1c(-c2ccc([N+](=O)[O-])cc2)nc2ccccc21	32.4*	0.8	1.9	34.3	5.6
C[C@@H]1CN([C@H](C)CO)C(=O)c2cc(NS(C)(=O)=O)ccc2O[C@@H](C)CCCCO[C@H]1CN(C)C(=O)Nc1ccc(F)cc1	.	.	.	.	3.0
COc1ccccc1-c1nnc(NC(=O)C(C)SC2=NCCS2)s1 (stereo not given)	16.1	7.8	0.6	0.5	1.4
Cc1cc(C)n(C(=O)CNc2ccc(C)c(C)c2)n1	.	4.8	3.4	2.3	63.0*
CS(=O)(=O)Nc1ccc2c(c1)[C@H]1C[C@H](CC(=O)NCC(F)(F)F)O[C@H](CO)[C@H]1O2	.	1.6	.	.	-2.0
COc1cccc(-c2noc(-c3ccc4c(c3)OCO4)n2)c1	42.0*	.	-0.3	27.8	.
C[C@H](CO)N1C[C@H](C)[C@H](CN(C)Cc2ccc(Cl)c(Cl)c2)Oc2ccc(NC(=O)NC3CCCCC3)cc2C1=O	.	.	.	.	5.0
COc1cc(NC(=O)[C@H]2CSCN2C(=O)[C@@H]2CCC(=O)N2)cc(OC)c1OC	-1.6	-1.4	-1.6	3.2	-1.2
CC=Cc1ccc2n(c1=O)C[C@@H]1[C@@H](CO)[C@H](C(=O)NCC)[C@H]2N1Cc1nccs1 (mixture of isomers)	.	-37.2	.	.	-1.7
COc1ccc(CN(C)C[C@H]2Oc3ccc(NS(=O)(=O)c4ccccc4)cc3CC(=O)N([C@@H](C)CO)C[C@@H]2C)cc1	.	65.5*	.	.	0.0
COc1ccccc1C(=O)Nc1nnc(-c2ccccc2)s1	8.4	7.0	5.0	.	46.9*
CC[n+]1c(/C=C/c2ccc(OC)c(OC)c2)ccc2ccccc21	8.0	-20.1	4.7	.	79.7*
COc1cccc2sc3ccc(C#Cc4ccc(N)cc4)cc3c(=O)c12	36.9*	4.8	0.7	102.4*	61.2*
OC(c1ccc(F)c(F)c1)c1nc(-c2cnc3ccccc3c2)cs1 (stereo not given)	21.0	22.4	2.4	.	51.3*
C[C@@H]1CN([C@@H](C)CO)S(=O)(=O)c2ccc(C#CC3CC3)cc2O[C@H]1CN(C)CC1CCOCC1	.	-83.9	.	.	4.9
Cc1ccc(Nc2c(-c3ccc(C)o3)nc3cnccn23)cc1	26.0	2.7	4.1	36.0	30.9
CC1Cc2nc(SCC(=O)c3ccccc3)n(Cc3ccccc3)c(=O)c2S1 (stereo not given)	15.5	5.9	1.9	.	81.3*
COc1cc(OC)cc(C(=O)Nc2ccc(-c3nc4ccccc4o3)cc2)c1	.	-11.8	0.1	-5.7	14.1
CCC(=O)N1CCc2cc(-c3csc(NC(=O)c4ccco4)n3)ccc21	4.9	-14.3	0.8	61.6	44.7*
Cc1ccc(-c2ccnc(-c3ccc(O)cc3)n2)cc1	28.2	.	5.1	22.1	.
Brc1ccccc1OCCCOc1cccc2cccnc12	16.7	-0.2	4.2	.	77.3*
COc1ccc(Nc2ncnc3ccccc23)cc1	18.2	.	-0.8	96.8*	29.2
O=C(C[C@H]1CC[C@@H]2[C@H](COC[C@H](O)CN2S(=O)(=O)c2ccccc2)O1)NCc1ccc2c(c1)OCO2	.	2.5	.	.	3.0
O=C(O)C[C@H]1C[C@@H]2c3cc(NC(=O)NC4CCCC4)ccc3O[C@@H]2[C@H](CO)O1	.	9.2	.	.	-4.7
CC(C)(C)NC(=O)Nc1ccc2nccnc2c1	.	-9.7	1.4	58.5	51.6*
Cc1ccc(F)cc1NC(=O)CCc1c(C)nn(-c2ccc(N3CCCCC3)nn2)c1C	8.3	-8.3	1.6	48.0	65.0*
